This is an account of results in PubChem BioAssay (NCATS).

Test [1] is described as follows: OV-KATE Cancer Cell Toxicity qHTS against the NCATS CANVASS Library (AID 1347345). Also: potency is read from the fitted curve at half-maximal effect. An outline of the steps:
(§1)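 Following a 4 h pre-incubation of 1000 seeded cells, compounds were pinned in an 11-pnt dilution series and left for 72 h; viability then came from CellTiter-Glo.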

Test [2] in a line: HPAF-II Cancer Cell Toxicity qHTS against the NCATS CANVASS Library (AID 1347346). Also: nearly all actives have a fitted effect of over 55% in size. Also: potency is read from the fitted curve at half-maximal effect. An outline of the steps: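 Cytotoxicity read-out was CellTiter-Glo luminescence after 72 h at 37 degrees C exposure of HPAF-II cells (1000/well) to compounds in an 11-point titration.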
On the technique in general: In qHTS, concentration-response curves come from the screen itself.

Test [3] can be described thus: OV-SAHO Cancer Cell Toxicity qHTS against the NCATS CANVASS Library (AID 1347348). Also: nearly all actives have a fitted effect of over 55% in size. Also: potency is read from the fitted curve at half-maximal effect. An outline of the steps:
as §1

The nature of test [4]: U-118MG Cancer Cell Toxicity qHTS against the NCATS CANVASS Library (AID 1347351). Also: potency is read from the fitted curve at half-maximal effect. The method in brief:
as §1

Test [5] is described as follows: HPAF-II 24hr Apoptosis Induction qHTS against the NCATS CANVASS Library (AID 1347356). An outline of the steps:
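Caspase-Glo 3/7 luminescence, read after 15 min room-temperature development, measures apoptosis in HPAF-II cells treated 24 h at 37 degrees C with an 11-point concentration series; 500 cells/well; doxorubicin control.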

Test [6] can be described thus: HPAF-II 12hr Apoptosis Induction qHTS against the NCATS CANVASS Library (AID 1347358). An outline of the steps: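 Caspase-3/7 activation by DEVD-substrate luminescence (Caspase-Glo 3/7, 15 min, room temperature) after a 12-hour compound exposure in 11 concentrations, of HPAF-II pancreatic cells seeded at 500/well in DMEM with 10% FBS.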
Test [7] is described as follows: HEK293 24hr Apoptosis Induction qHTS against the NCATS CANVASS Library (AID 1347359). An outline of the steps:
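HEK293 cells, 500 per well, exposed to an 11-point compound series for 24 hours at 37 degrees C. Caspase 3/7 activity read by Caspase-Glo luminescence (DEVD substrate) after 15 min at room temperature.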

Test [8] can be described thus: HPAF-II 18hr Apoptosis Induction qHTS against the NCATS CANVASS Library (AID 1347360). The method in brief: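 Apoptosis was scored as caspase-3/7 activity in HPAF-II pancreatic cancer cells treated 18 hours with an 11-point concentration series.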
Test [9] deals with Luciferin 4-monooxygenase (Photinus pyralis) (UniProt P08659). Description: Firefly luciferase counterscreen qHTS: Assay Interference Panel against the NCATS CANVASS Library (AID 1347363). Also: potency is read from the fitted curve at half-maximal effect. An outline of the steps: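 Purified P. pyralis luciferase (0.04 ug/mL, 4x reagent) added to Tris-acetate buffer with 0.013 mM D-luciferin, 0.013 mM ATP and 13.3 mM Mg-acetate; compounds preincubated 15 min, then luminescence read after 5 min, RT.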
On the technique in general: Counterscreens check selectivity or assay interference.

The nature of test [10]: qHTS for ATAD5 Agonist screened against the NCATS CANVASS Library (AID 1347367).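 Also: luciferase reporter driven by ATAD5 which rises upon DNA damage.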 An outline of the steps:
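Step one plated reporter cells and let them acclimate 5hr. Step two pinned compounds with MMS as positive and 0.46% DMSO as negative control. After 16hr incubation, fluorescence viability then luminescence were read.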

Test [11] is described as follows: MCF7 Cancer Cell Toxicity qHTS against the NCATS CANVASS Library (AID 1347369). Also: potency is read from the fitted curve at half-maximal effect. The method in brief: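 Cytotoxicity is measured by ATP content: MCF7 cells at 500 per well receive an 11-point compound series and, after 72 hr at 37C, are lysed with CellTiterGlo for luminescence.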
The nature of test [12]: qHTS for ATAD5 Antagonist screened against the NCATS CANVASS Library (AID 1347370). Also: nearly all actives have a fitted effect of over 65% in size. Also: potency is read from the fitted curve at half-maximal effect. The method in brief:
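Compounds (11-point) co-dosed with 10 µM 5-FUrd for 16 h at 37 °C onto HEK293T-ATAD5 luciferase reporter cells. Viability measured by CellTiter-Fluor fluorescence, then ATAD5 reporter signal by luminescence.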

Test [13] in a line: J3T Cancer Cell Toxicity qHTS against the NCATS CANVASS Library (AID 1347371). Also: potency is read from the fitted curve at half-maximal effect. An outline of the steps:
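Cytotoxicity read as CellTiterGlo ATP luminescence after 72 h incubation (37C, 5% CO2) of J3T canine glioma cells (500/well) with an 11-point compound series.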

Test [14] concerns the target Nuclear receptor subfamily 1 group I member 3 (Homo sapiens) (UniProt Q14994). Description: qHTS for Constitutive Androstane Receptor (CAR) Agonist screened against the NCATS CANVASS Library (AID 1347373).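 Also: every well also contained 1.5 µM PK11195 alongside the test compound.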 The method in brief: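 Agonist mode with 1.5uM PK11195 present: compounds for 24hr on HepG2-hCAR-CYP2B6 cells. CellTiter-Fluor fluorescence (ex 405, em 540 nm) gives viability; ONE-Glo luminescence reports CAR activation.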

The nature of test [15]: 10-beta competent E. coli microbial cell viability qHTS against the NCATS CANVASS Library (AID 1347376). Also: series mostly up to about 46 µM. The method in brief: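 Read-out: BacTiter-Glo ATP luminescence, taken 20 min after reagent addition. Beforehand, 10-beta competent E. coli at 0.2 OD had been incubated overnight at 37C with compounds at 11 concentrations.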
Test [16] in a line: qHTS for H2AX Agonists against the NCATS CANVASS Library (AID 1347378).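 Also: phospho-H2AX S139 level in CHO-K1 lysates by TR-FRET emission ratio.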 Also: potency is read from the fitted curve at half-maximal effect. The method in brief: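 Following overnight seeding, CHO-K1 cells are incubated with a concentration series of compound for 3 hr at 37C (final DMSO 0.76%). Cells are then lysed, detection antibodies added, and emission ratio 665/620 nm recorded after 24 hr at room temperature.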
A short description of test [17]: qHTS for Inflammasome Signaling Inhibitors: IL-1-beta AlphaLISA screen against the NCATS CANVASS Library (AID 1347379).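 Also: human THP-1 cells primed with LPS then triggered with ATP.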 The method in brief: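 Secreted IL-1B from human THP-1 cells quantified by AlphaLISA 16 hr after compound addition (final up to 57.5 uM). A 1 hr compound pretreatment preceded inflammasome activation with 250 ng/mL LPS plus 1.25 mM ATP (final).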

Test [18] is described as follows: Cytotoxicity qHTS for assessment of Hepg2 cells membrane integrity screened against the NCATS CANVASS Library (AID 1347387). An outline of the steps:
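Membrane damage quantified as fluorescent LDH-release signal (ex 560, em 590 nm) in HepG2 cells treated 5 hr at 37C. qHTS format, 11 concentrations spanning 0.59 nM - 46 uM final, cells plated at 2000 per well the night before.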

Test [19] is described as follows: Vero-766 cells viability qHTS against the NCATS CANVASS Library: Counterscreen for Zika virus inhibition assay (AID 1347394). Also: nearly all actives have a fitted effect of over 60% in size. Also: potency is read from the fitted curve at half-maximal effect. An outline of the steps: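 This cytotoxicity counterscreen uses African green monkey Vero 766 cells in the absence of Zika virus. Compounds are incubated with cells for 72 h, and ATP-based luminescence reports viability.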
Test [20] is described as follows: Viability qHTS for inhibitors of the SERCaMP assay screened against the NCATS CANVASS Library (AID 1347400). Also: nearly all actives have a fitted effect of over 70% in size. Also: potency is read from the fitted curve at half-maximal effect. An outline of the steps: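 CellTiter-Glo luminescence measured cytotoxicity after 48 h at 37C of compound treatment (11-point series). Cells were SH-SY5Y-GLuc SERCaMP MJH297 derivatives, seeded at 1000 per well 4 h beforehand.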

Unmarked numbers belong to inactive results. Records with an inconclusive call do not appear. Active and inactive are the calls of the source. Calls follow the shape of the dose curve; as a rule, active = well fitted curve in the direction sought with a large enough effect; inconclusive = small, poorly fitted or top-dose-only effect, or another doubt; inactive = no such curve, though single readings can be large; an effect the other way counts as inactive or inconclusive.

Sequence of Nuclear receptor subfamily 1 group I member 3 (Homo sapiens) (Q14994 whole entry, looked up): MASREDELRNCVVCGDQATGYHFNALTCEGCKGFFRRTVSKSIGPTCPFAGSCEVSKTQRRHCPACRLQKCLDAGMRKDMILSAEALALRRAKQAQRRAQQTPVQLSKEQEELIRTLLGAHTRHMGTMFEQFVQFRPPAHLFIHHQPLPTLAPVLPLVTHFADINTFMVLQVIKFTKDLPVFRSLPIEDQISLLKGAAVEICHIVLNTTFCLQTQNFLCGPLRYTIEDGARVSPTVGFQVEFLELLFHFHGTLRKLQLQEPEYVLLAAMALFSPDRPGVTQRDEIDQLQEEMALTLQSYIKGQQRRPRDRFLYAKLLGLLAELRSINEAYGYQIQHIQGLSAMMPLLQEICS
Sequence of Luciferin 4-monooxygenase (Photinus pyralis) (P08659 whole entry, looked up): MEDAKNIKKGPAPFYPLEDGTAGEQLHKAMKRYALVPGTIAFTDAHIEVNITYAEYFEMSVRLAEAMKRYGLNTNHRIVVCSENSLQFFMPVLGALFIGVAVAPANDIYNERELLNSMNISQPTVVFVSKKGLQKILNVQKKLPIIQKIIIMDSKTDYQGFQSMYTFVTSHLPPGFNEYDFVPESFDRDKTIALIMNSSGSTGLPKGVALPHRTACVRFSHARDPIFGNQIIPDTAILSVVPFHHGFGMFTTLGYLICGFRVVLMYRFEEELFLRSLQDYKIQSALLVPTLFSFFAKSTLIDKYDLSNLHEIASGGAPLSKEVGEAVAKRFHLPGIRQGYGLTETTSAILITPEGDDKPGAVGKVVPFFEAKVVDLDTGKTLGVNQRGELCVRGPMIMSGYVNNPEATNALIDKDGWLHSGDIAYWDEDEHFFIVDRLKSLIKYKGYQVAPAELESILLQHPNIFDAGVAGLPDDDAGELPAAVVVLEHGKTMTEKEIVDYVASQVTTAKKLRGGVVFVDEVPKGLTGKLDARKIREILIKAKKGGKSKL

`C=CC(C)(C)C(=O)[C@@H](C)[C@@H]1CC[C@](C)(C=C)O1`: the Potency result in test [1], in [2], in test [3], in test [4], in [6] and in test [7] was “inactive” each time. In addition, the Potency result in [8], in test [9], in test [10], in [11], in test [12] and in test [13] was “inactive” in each case. For the same molecule, the Potency result in test [16], in [17], in test [19] and in test [20] was “inactive” throughout. Besides, the molecule was classed as inactive in test [5], in test [14], in test [15] and in test [18].
Regarding `CCCCCC[C@H](CCCCC[C@@H](O)C(N)=O)OC(=O)[C@@H]1CC=CN1C(=O)c1ccccc1O`, the Potency entry in test [1], in [2], in test [4], in [6], in test [7] and in [8] was “inactive” each time. In addition, the Potency result in test [9], in test [10], in test [11], in test [12], in test [13] and in test [16] was “inactive” in each case. The Potency entry in [17], in [19] and in test [20] was “inactive” each time. In addition, the outcome in test [5], in test [14], in test [15] and in test [18] was inactive.
In the case of `C[C@@H]1O[C@@H](Oc2c(-c3ccc(O)cc3)oc3cc(O)cc(O)c3c2=O)[C@H](O)[C@H](O)[C@H]1O`, the Potency entry in test [2], in [3], in [4], in [6], in test [7] and in test [8] was “inactive” throughout. Further, the Potency result in test [9], in test [10], in test [11], in [12], in test [13] and in test [16] was “inactive” each time. In addition, the Potency entry in test [19] and in [20] was “inactive” each time. For the same molecule, the result in test [5], in [14], in test [15] and in test [18] was inactive.
Regarding `C/C=C/C(=O)[C@@H](C)C1=CC(=O)C2=C(O[C@@]34CC[C@H](O)C(C)(C)[C@@H]3CC[C@H](C)[C@@]4(C)C2)C1=O`, the Potency in [1] is 8.38 µM (active); in test [2], 3.75 µM (active); in test [3], 6.66 µM (active); in test [11] it was 13.1 µM (active); in [12] it was 7.41 µM (active); in test [13], 5.26 µM (active). Also, the Potency in test [16] was 15.4 µM (active); in test [17], 3.43 µM (active); in [19] it was 18.6 µM (active); in test [20], 13.5 µM (active). Also, the Potency result in test [9] and in [10] was “inactive” throughout. The molecule was classed as inactive in test [14], in test [15] and in test [18].
Regarding `O=C1CC(c2cc(O)cc(O)c2)Oc2cc(O)ccc21` (configuration not stated), the Potency entry in [1], in test [2], in test [3], in test [4], in [6] and in test [7] was “inactive” in each case. In addition, the Potency entry in test [8], in test [9], in test [10], in test [11], in test [12] and in test [13] was “inactive” each time. The Potency entry in [17] and in [19] was “inactive” each time. Also, the molecule was called inactive in test [5], in test [14], in test [15] and in test [18].
Take `CCCCCCCCC[C@@H]1C[C@@H]2CC[C@H]3[C@@H](C(=O)OCCCCN=C(N)N)[C@@H](C)N=C(N1)N23`: the Potency in test [1] was 13 µM (active); in [2], 14.7 µM (active); in test [3], 9.2 µM (active); in test [4] it was 11.6 µM (active); in test [13], 11.5 µM (active); in [17], 21.2 µM (active). Also, the molecule was called inactive in [5], in test [14], in test [15] and in test [18]. The Potency result in [6], in [7], in test [8], in test [9], in test [10] and in test [12] was “inactive” each time. Also, the Potency entry in test [19] and in test [20] was “inactive” throughout.
Take `Oc1ccc(C2c3c(O)cc(O)cc3[C@@H]3C(c4ccc(O)cc4)c4c(O)cc(O)cc4[C@H]23)cc1` (some centres not stated): the Potency result in test [1], in test [2], in test [3], in test [4], in test [6] and in [7] was “inactive” in each case. Besides, the Potency entry in test [8], in [9], in test [10], in [11], in [12] and in test [13] was “inactive” in each case. Also, the Potency result in [16], in test [17], in test [19] and in [20] was “inactive” each time. Moreover, the call in [5], in test [14], in [15] and in test [18] was inactive.
For the molecule `O=Cc1ccc2n1C[C@@]1(OC2)O[C@H](CO)[C@@H](O)[C@@H]1O`, the Potency result in test [1], in test [2], in test [3], in test [4], in [6] and in test [7] was “inactive” in each case. Further, the Potency entry in test [8], in [9], in test [10], in test [11], in test [12] and in test [13] was “inactive” in each case. The Potency result in [16], in [17], in test [19] and in test [20] was “inactive” each time. Besides, the outcome in test [5], in test [14], in test [15] and in test [18] was inactive.
In the case of `CN1CC[C@]2(c3cccc4c3N[C@@H]3N(C)CC[C@]43[C@@]34CCN(C)[C@@H]3Nc3c([C@]56CCN(C)[C@H]5Nc5ccccc56)cccc34)c3ccccc3N[C@H]12`, the Potency in [1] was 8.38 µM (active); in test [2], 8.41 µM (active); in [3], 3.75 µM (active); in [4], 6.68 µM (active); in [11], 2.34 µM (active); in [12] it was 9.33 µM (active). For the same molecule, the Potency was 2.64 µM (active) in test [13]; 13.7 µM (active) in test [16]; 24.3 µM (active) in test [17]; 20.9 µM (active) in [19]; 4.8 µM (active) in test [20]. Moreover, the molecule was classed as inactive in test [5] and in test [14]. Also, the Potency entry in test [7], in test [8], in test [9] and in [10] was “inactive” in each case.
In the case of `COc1c(O)cc2oc(-c3ccccc3)cc(=O)c2c1O`, the Potency entry in test [1], in test [2], in [3], in test [4], in [6] and in test [7] was “inactive” each time. In addition, the Potency entry in test [8], in [11], in [12], in test [13], in test [16] and in test [17] was “inactive” each time. Further, the Potency result in test [20] is “inactive”. Further, the outcome in test [5], in test [15] and in [18] was inactive. Besides, the Potency in test [9] was 0.544 µM (active).
